Measurements published in PubChem BioAssay AID1159580 (chemical genetic matrix, 2015).
“And” between values parts separate entries of the source, which are not always exact repeats. Equal values may be shown once. Among all 5,500 compounds or so, about 2,000 (36%) were called active. Roughly 18% stayed inconclusive and do not appear here. Cut-off read from the data, not from the text of the source: active = normalized growth mostly below about 0.91 (no sharp cut-off); inconclusive = no clear call, values can overlap the other calls; inactive = mostly above about 0.92. The list shows a part of the results.

Test: chemical genetic growth profiling, strain panel (AID 1159580);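 note: tested at 20 µM; growth read once vehicle control cultures reached saturation at 30 °C; 1 = growth at the plate median or of vehicle wells; lower values mean less growth of the strain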
Details: S. cerevisiae deletion strains, growth OD

Measured: normalized growth

N[C@H](Cc1ccccc1)C(=O)O
inactive: locus YAL013W, strain DEP1, hits give low values 1.02 | locus YAL021C, strain ccr4, hits give low values 1.01 | locus YAL026C, strain drs2, hits give low values 1 | locus YAL030W, strain snc1, hits give low values 1.01 | locus YBL061C, strain skt5, hits give low values 1 | locus YBR009C, strain hhf1, hits give low values 0.968 | locus YBR021W, strain FUR4, hits give low values 0.98 | locus YBR023C, strain chs3, hits give low values 1.01 | locus YBR171W, strain sec66, hits give low values 0.99 | locus YBR229C, strain ROT2, hits give low values 1.01 | locus YBR231C, strain swc5, hits give low values 0.971 | locus YBR279W, strain paf1, hits give low values 0.999 | locus YCL011C, strain gbp2, hits give low values 1 | locus YCL016C, strain dcc1, hits give low values 1.03 | locus YCL029C, strain bik1, hits give low values 1 | locus YCL069W, strain vba3, hits give low values 0.988 | locus YCR088W, strain abp1, hits give low values 0.987 | locus YDL005C, strain med2, hits give low values 0.997 | locus YDL035C, strain GPR1, hits give low values 1.02 | locus YDL040C, strain nat1, hits give low values 1 | locus YDL074C, strain BRE1, hits give low values 1.05 | locus YDL101C, strain DUN1, hits give low values 1.01 | locus YDL134C, strain PPH21, hits give low values 1.01 | locus YDL185W, strain tfp1, hits give low values 1 | locus YDL192W, strain arf1, hits give low values 1.01 | locus YDR001C, strain nth1, hits give low values 0.987 | locus YDR069C, strain doa4, hits give low values 0.997 | locus YDR101C, strain arx1, hits give low values 1.01 | locus YDR137W, strain rgp1, hits give low values 0.982 | locus YDR150W, strain NUM1, hits give low values 1.02 | locus YDR159W, strain sac3, hits give low values 0.935 | locus YDR162C, strain NBP2, hits give low values 1.02 | locus YDR195W, strain ref2 0.961 | locus YDR297W, strain sur2, hits give low values 1 | locus YDR318W, strain mcm21, hits give low values 0.993 | locus YDR334W, strain swr1, hits give low values 0.946 | locus YDR335W, strain msn5, hits give low values 0.994 | locus YDR388W, hits give low values 1.01 | locus YDR392W, strain spt3, hits give low values 0.965 | locus YDR502C, strain sam2, hits give low values 1 | locus YEL003W, strain gim4, hits give low values 0.983 | locus YEL037C, strain rad23, hits give low values 0.976 | locus YEL061C, strain CIN8 (second series), hits give low values 0.962 | locus YEL061C, strain CIN8, hits give low values 1.01 | locus YER015W, strain faa2, hits give low values 0.993 | locus YER016W, strain bim1, hits give low values 1.02 | locus YER110C, hits give low values 1 | locus YER111C, strain swi4, hits give low values 0.999 | locus YER155C, strain BEM2 (second series), hits give low values 0.99 | locus YER155C, strain BEM2, hits give low values 1 | locus YER167W, strain BCK2, hits give low values 1.01 | locus YFR010W, strain ubp6, hits give low values 0.942 | locus YGL078C, strain dbp3, hits give low values 1.02 | locus YGL086W, strain mad1, hits give low values 1.01 | locus YGL167C, strain pmr1, hits give low values 0.983 | locus YGL173C, strain kem1, hits give low values 0.97 | locus YGL227W, strain vid30, hits give low values 0.98 | locus YGL240W, strain doc1, hits give low values 0.955 | locus YGL248W, strain PDE1, hits give low values 1 | locus YGL253W, strain hxk2, hits give low values 1 | locus YGR078C, strain PAC10, hits give low values 1.05 | locus YGR135W, strain pre9, hits give low values 1 | locus YGR229C, strain SMI1, hits give low values 1.03 | locus YGR252W, strain gcn5, hits give low values 0.935 | locus YHR013C, strain ard1, hits give low values 1 | locus YHR027C, strain rpn1, hits give low values 0.996 | locus YHR030C, strain SLT2, hits give low values 1.02 and 1.05 | locus YHR079C, strain IRE1 (second series), hits give low values 1.01 | locus YHR079C, strain IRE1, hits give low values 1.06 | locus YHR094C, strain hxt1, hits give low values 1 | locus YHR129C, strain ARP1, hits give low values 1.01 | locus YHR142W, strain chs7, hits give low values 0.992 | locus YHR200W, strain rpn10, hits give low values 1 | locus YIL066C, strain RNR3, hits give low values 1.02 | locus YIL073C, strain SPO22, hits give low values 1.04 | locus YIL125W, strain kgd1, hits give low values 0.994 | locus YIR030C, strain dcg1, hits give low values 1.02 | locus YJL092W, strain hpr5, hits give low values 1 | locus YJL095W, strain BCK1 (second series), hits give low values 0.996 | locus YJL095W, strain BCK1, hits give low values 1.02 and 1.05 | locus YJL115W, strain asf1, hits give low values 0.979 | locus YJL129C, strain trk1, hits give low values 1 | locus YJL134W, strain LCB3, hits give low values 1.01 | locus YJL154C, strain vps35, hits give low values 0.977 | locus YJL164C, strain tpk1, hits give low values 0.979 | locus YJL166W, strain qcr8, hits give low values 0.981 | locus YJL168C, strain set2, hits give low values 0.992 | locus YJL187C, strain SWE1 (second series), hits give low values 1.02 | locus YJL187C, strain SWE1, hits give low values 1.02
